{"source": "PubChem BioAssay (NCATS)", "note": "Unmarked numbers belong to inactive results. Inconclusive results are not listed. The source made the active and inactive calls. Calls come from the whole dose curve; as a rule, active = well fitted activation curve with a large enough effect; inconclusive = small, poorly fitted or top-dose-only effect; inactive = flat fitted curve, though single readings scatter."}
{"assay": "Cellular Toxicity (caspase-3) Hek293 (AID 664);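 note: cells exposed to compound for 16 h at 37 °C before readout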", "settings": "HEK293 caspase-3 activation, DMSO = 0%, 100 µM tamoxifen = 100%; series mostly up to 92.2 µM; caspase-3 activation: at the top concentration", "summary_of_the_method": "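Concentration-response qHTS: caspase 3/7 activation measured by luminescent aminoluciferin substrate cleavage after 16 h compound exposure of Hek 293 cells. AC50 from Hill equation, with DMSO as basal and 100 uM tamoxifen as 100%.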", "units": {"caspase-3 activation": "%"}}
{"molecule": "CCCCCCCCOC(=O)c1ccccc1C(=O)OCCCCCCCC", "caspase-3 activation": 3.7}
{"molecule": "NNC(N)=O", "caspase-3 activation": -0.605}
{"molecule": "Oc1cc(Cl)c(Cl)cc1Cl", "caspase-3 activation": -1.51}
{"assay": "Cellular Toxicity (caspase-3) N2a (AID 665);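 note: compound exposure lasted 16 h at 37 °C before readout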", "settings": "N2a cells, luminescence, normalized: DMSO 0%, 10 µM staurosporine 100%; series mostly up to 92.2 µM; caspase-3 activation: at the top concentration", "summary_of_the_method": "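Caspase-3/7 activation measured as luminescence from Caspase-Glo reagent (1 h, room temperature) after 16 h compound exposure of mouse N2a cells. AC50 values from Hill-equation concentration-response, scaled between DMSO and 10 uM staurosporine.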", "units": {"caspase-3 activation": "%"}}
{"molecule": "CC(C)CCON=O", "caspase-3 activation": 0.146}
{"molecule": "[O]=[Cd]", "caspase-3 activation": 0.61}
{"molecule": "COC1=CC(=O)O[C@@H](/C=C/c2ccccc2)C1", "caspase-3 activation": -7.26}
{"molecule": "O=C1C2CC=CCC2C(=O)N1SC(Cl)(Cl)Cl", "note": "(stereo unspecified)", "outcome": "inactive"}
{"molecule": "CC(C)Nc1ccc(Nc2ccccc2)cc1", "caspase-3 activation": -3.93}
{"molecule": "C[C@]12CCC(=O)C[C@@H]1CC[C@@H]1[C@@H]2CC[C@]2(C)[C@@H](O)CC[C@@H]12", "caspase-3 activation": 1.33}
{"molecule": "ClCC1CO1", "note": "(stereo unspecified)", "caspase-3 activation": 4.38}
{"molecule": "S=C=S", "caspase-3 activation": -0.938}
{"molecule": "CC(C)(C)c1cc(O)ccc1O", "outcome": "inactive"}
{"molecule": "O=C1CCO1", "caspase-3 activation": 3.57}
{"molecule": "ClC=C(Cl)Cl", "caspase-3 activation": 0.398}
{"molecule": "O=C/C=C/c1ccccc1", "outcome": "inactive"}
{"molecule": "C=CCN=C=S", "caspase-3 activation": -2.1}
{"molecule": "[O]=[Cr](=[O])([OH])[O][Cr](=[O])(=[O])[OH]", "outcome": "inactive"}
{"molecule": "O=[N+]([O-])c1ccc(F)c([N+](=O)[O-])c1", "caspase-3 activation": -14.4}
{"molecule": "CCCCCl", "caspase-3 activation": -3.13}
{"molecule": "O=Cc1ccco1", "caspase-3 activation": 2.01}
{"molecule": "O=CC=O", "caspase-3 activation": -1.51}
{"molecule": "CCOC(=O)c1ccccc1C(=O)OCC", "outcome": "inactive"}
{"molecule": "O=[N+]([O-])c1ccccc1", "caspase-3 activation": -3.81}
{"molecule": "O=C(O)C(Cl)(Cl)Cl", "outcome": "inactive"}
{"molecule": "[Cl-].[Cl-].[Hg+2]", "caspase-3 activation": -13.4}
{"molecule": "O=C1C=CC(=O)C=C1", "caspase-3 activation": -4.59}
{"molecule": "COc1ccc2c(c1OC)C(=O)OC2C1c2cc3c(cc2CCN1C)OCO3", "note": "(stereo unspecified)", "caspase-3 activation": -1.48}
{"molecule": "ClC(Cl)(Cl)Cl", "outcome": "inactive"}
{"molecule": "Clc1ccccc1Cl", "caspase-3 activation": -3.4}
{"molecule": "C[C@H]1CCC[C@H](O)CCCCCc2cc(O)cc(O)c2C(=O)O1", "caspase-3 activation": 5.61}
{"molecule": "C[C@H]1CC[C@@H]2[C@@H](C)[C@H]3[C@H](C[C@H]4[C@@H]5CC=C6CC(O[C@@H]7O[C@H](CO)[C@H](O)[C@H](O[C@@H]8O[C@H](CO)[C@@H](O)[C@H](O)[C@H]8O)[C@H]7O[C@H]7O[C@@H](C)[C@H](O)[C@@H](O)[C@H]7O)CC[C@]6(C)[C@H]5CC[C@]34C)N2C1", "note": "(stereo partly specified)", "caspase-3 activation": -13.2}
